Holding throughout (conditions): Compound concentration 20.0 uM
Assay [1] concerns the target Tyrosine-protein kinase ABL1 (Homo sapiens) (UniProt P00519).
Assay [2] addresses Bromodomain-containing protein 4 (Homo sapiens) (UniProt O60885).
Assay [3] deals with Cyclin-dependent kinase 2 (Homo sapiens) (UniProt P24941).
The target in assay [4] is Casein kinase I isoform delta (Homo sapiens) (UniProt P48730).
The target in assay [5] is Glycogen synthase kinase-3 beta (Homo sapiens) (UniProt P49841).
Chain of Glycogen synthase kinase-3 beta (Homo sapiens) (P49841 whole entry, looked up): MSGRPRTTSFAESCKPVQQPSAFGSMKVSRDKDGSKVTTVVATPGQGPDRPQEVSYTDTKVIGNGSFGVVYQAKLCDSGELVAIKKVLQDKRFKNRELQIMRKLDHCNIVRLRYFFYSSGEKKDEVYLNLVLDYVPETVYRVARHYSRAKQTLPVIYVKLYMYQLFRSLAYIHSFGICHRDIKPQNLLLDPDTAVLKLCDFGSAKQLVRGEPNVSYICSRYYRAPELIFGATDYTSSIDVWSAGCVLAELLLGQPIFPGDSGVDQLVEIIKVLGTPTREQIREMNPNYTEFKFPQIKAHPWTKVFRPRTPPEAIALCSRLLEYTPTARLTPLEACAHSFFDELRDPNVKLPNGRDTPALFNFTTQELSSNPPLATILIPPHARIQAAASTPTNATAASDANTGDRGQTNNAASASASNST
In assay [6] the target is Mitogen-activated protein kinase 1 (Homo sapiens) (UniProt P28482).
Chain of Mitogen-activated protein kinase 1 (Homo sapiens) (P28482 whole entry): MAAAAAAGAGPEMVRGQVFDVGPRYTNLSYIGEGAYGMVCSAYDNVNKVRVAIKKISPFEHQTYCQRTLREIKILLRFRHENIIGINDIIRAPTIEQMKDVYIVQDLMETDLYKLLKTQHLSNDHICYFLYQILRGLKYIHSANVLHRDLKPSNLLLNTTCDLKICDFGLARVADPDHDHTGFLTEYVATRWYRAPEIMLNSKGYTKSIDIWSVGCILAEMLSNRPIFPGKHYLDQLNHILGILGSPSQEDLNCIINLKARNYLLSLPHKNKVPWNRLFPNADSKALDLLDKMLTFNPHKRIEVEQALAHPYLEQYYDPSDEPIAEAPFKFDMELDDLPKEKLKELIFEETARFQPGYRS
For assay [7], the target named is T1, Aurora kinase A (Homo sapiens) (UniProt O14965).
T1 sequence (whole entry): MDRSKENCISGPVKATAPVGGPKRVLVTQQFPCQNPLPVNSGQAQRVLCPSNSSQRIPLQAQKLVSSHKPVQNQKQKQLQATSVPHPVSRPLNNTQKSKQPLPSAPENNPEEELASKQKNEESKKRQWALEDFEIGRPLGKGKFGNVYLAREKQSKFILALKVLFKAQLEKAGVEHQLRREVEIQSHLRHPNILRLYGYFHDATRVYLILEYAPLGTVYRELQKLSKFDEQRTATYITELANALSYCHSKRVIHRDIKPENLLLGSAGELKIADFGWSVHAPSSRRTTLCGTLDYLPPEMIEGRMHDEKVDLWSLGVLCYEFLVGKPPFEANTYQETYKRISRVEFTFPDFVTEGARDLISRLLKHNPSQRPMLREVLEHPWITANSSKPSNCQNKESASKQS

The target in assay [8] is T2, Transcription intermediary factor 1-alpha (Homo sapiens) (UniProt O15164).
T2 sequence (whole entry): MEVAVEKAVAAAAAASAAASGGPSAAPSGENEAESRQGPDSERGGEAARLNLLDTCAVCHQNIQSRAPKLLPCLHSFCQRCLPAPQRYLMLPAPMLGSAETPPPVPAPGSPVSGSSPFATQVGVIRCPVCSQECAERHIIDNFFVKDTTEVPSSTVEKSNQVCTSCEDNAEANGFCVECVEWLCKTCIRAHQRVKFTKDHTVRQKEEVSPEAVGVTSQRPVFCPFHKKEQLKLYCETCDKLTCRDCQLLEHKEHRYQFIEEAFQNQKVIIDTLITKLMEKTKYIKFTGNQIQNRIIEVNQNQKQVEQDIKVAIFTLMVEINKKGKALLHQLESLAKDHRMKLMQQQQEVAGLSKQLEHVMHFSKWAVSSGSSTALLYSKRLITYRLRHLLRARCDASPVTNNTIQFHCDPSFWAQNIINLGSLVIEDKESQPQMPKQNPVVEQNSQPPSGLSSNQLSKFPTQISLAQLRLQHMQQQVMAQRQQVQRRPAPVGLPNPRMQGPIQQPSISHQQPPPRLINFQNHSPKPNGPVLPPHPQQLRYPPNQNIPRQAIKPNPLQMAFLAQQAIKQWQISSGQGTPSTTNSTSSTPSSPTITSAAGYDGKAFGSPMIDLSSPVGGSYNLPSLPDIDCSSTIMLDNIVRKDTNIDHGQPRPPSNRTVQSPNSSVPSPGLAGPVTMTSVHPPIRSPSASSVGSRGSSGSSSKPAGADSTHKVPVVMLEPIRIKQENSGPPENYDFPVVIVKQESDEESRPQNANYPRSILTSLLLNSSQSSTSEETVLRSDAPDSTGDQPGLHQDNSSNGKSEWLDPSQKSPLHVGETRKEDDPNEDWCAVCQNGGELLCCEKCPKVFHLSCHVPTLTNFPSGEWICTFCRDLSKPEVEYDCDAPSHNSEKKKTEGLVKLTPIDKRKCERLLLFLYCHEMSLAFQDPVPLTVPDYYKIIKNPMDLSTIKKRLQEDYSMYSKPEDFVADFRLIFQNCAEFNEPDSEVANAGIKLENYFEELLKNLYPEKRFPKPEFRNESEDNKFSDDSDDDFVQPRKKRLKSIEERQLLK

ΔTm data for 16 compounds are collected here from ChEMBL document CHEMBL5724796, “Tm Shift (DSF) assay results for EUbOPEN Chemogenomics Library” (2024).

SMILES strings stand for the structures. Values joined by “and” are separate entries in the source; they are usually repeats but may differ in a detail not shown here. Identical values can stand only once.

Chain of Casein kinase I isoform delta (Homo sapiens) (P48730 whole entry, looked up, canonical isoform): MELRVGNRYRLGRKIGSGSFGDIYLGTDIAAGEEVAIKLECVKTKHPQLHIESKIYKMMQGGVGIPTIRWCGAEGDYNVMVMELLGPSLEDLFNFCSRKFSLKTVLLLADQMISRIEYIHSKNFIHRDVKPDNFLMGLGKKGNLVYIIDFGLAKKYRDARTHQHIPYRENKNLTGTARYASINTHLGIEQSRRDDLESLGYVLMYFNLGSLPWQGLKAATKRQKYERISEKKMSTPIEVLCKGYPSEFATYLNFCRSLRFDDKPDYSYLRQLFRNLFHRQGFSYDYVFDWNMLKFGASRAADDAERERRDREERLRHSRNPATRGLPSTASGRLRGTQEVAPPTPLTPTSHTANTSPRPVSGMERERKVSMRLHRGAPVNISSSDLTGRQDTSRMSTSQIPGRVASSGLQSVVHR
Chain of Tyrosine-protein kinase ABL1 (Homo sapiens) (P00519 whole entry): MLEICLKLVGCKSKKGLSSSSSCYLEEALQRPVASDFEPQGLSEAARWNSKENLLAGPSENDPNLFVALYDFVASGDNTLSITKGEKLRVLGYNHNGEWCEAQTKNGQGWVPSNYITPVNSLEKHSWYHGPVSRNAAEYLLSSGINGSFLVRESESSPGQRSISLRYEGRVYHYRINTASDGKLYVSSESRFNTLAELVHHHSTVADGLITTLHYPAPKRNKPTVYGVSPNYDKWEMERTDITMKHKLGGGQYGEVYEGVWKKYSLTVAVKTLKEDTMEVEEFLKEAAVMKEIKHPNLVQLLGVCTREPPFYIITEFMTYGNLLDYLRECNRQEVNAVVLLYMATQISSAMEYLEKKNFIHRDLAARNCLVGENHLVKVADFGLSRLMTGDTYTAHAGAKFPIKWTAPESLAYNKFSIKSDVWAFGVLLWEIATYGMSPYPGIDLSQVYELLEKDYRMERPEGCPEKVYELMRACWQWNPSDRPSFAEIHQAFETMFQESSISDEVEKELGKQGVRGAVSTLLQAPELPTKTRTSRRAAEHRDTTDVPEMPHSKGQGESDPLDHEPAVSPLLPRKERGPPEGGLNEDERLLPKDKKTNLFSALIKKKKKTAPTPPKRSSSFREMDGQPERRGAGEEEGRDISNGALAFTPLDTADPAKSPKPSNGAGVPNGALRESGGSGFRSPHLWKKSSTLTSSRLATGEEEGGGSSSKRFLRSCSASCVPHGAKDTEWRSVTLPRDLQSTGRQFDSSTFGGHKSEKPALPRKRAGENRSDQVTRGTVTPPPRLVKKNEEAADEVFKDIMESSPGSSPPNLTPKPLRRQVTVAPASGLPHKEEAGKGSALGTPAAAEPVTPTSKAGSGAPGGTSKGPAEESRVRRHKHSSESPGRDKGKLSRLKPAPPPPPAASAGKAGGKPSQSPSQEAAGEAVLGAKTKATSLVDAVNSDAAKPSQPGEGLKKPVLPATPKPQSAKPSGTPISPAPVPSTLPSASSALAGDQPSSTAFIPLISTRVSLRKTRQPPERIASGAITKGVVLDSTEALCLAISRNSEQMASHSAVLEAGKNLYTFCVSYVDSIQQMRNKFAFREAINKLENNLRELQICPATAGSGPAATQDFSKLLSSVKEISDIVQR

Regarding `CN(C)CCCN(CC[C@H](N)C(=O)O)C[C@H]1O[C@@H](n2cnc3c(N)ncnc32)[C@H](O)[C@@H]1O`, the ΔTm (commonly the shift of the melting midpoint relative to a reference) in assay [1] is 0.32 °C; in assay [2], -2.2 °C; in assay [3] it was -0.1 °C; in assay [4] it was 0.02 °C; in assay [5], -1.16 °C; in assay [6], 0.04 °C. In addition, the results for the ΔTm in assay [7] and in assay [8] were -0.74 °C and -1.49 °C, respectively.
Regarding `Cc1cc(Cn2c(=O)n(Cc3cnc(C)s3)c(=O)c3cc(S(=O)(=O)NC4(C)CC4)ccc32)n(C)n1`, the shift in melting temperature (ΔTm) in assay [1] was 0.2 °C; in assay [2] it was -4.6 °C; in assay [3], 0.24 °C; in assay [4] it was 0.39 °C; in assay [5], -0.6 °C; in assay [6] it was 0.1 °C. In addition, the ΔTm in assay [7] is -3.34 °C; in assay [8], -1.26 °C.
For `O=C(NC1CCC1)c1ccc2nc(-c3cccc(NS(=O)(=O)NCCN4CCCCC4)c3)cn2c1`, the ΔTm in assay [1] is 0.57 °C; in assay [2], -2.44 °C; in assay [3], 0.18 °C; in assay [4], -0.21 °C; in assay [5], -0.29 °C; in assay [6], 0.15 °C. In addition, the ΔTm in assay [7] was -2.15 °C; in assay [8], 0.09 °C.
As to `CN1CCN(c2ccc3nc(-c4c(N)c5c(F)cccc5[nH]c4=O)[nH]c3c2)CC1`, the ΔTm in assay [2] is -0.49 °C; in assay [3], 0.73 °C; in assay [4], 2.74 °C; in assay [5], 3.22 °C; in assay [6] it was -0.2 °C; in assay [7] it was 2.63 °C. In assay [8], the shift in melting temperature (ΔTm) was -0.57 °C.
On to `CC(=O)N[C@@H](CC(=O)O)C(=O)N[C@@H](CC(N)=O)C(=O)N[C@@H](CC(C)C)C(=O)N[C@H](C=O)CC(=O)O`, for which the ΔTm in assay [1] was 0.21 °C; in assay [2] it was -3.48 °C; in assay [3], 0.27 °C; in assay [4] it was -0.23 °C; in assay [5] it was -0.99 °C; in assay [6], 0.1 °C. In addition, the values for the ΔTm in assay [7] and in assay [8] were -0.95 °C and 0.8 °C, respectively.
On to `O=C(c1cccc(-c2ccc(-c3cn(C(=O)N4CCCCC4c4ccccc4)nn3)cc2)c1)N1CCCCC1` (stereo not given), for which the ΔTm is 1.85 °C in assay [1]; 11.3 °C in assay [2]; 0.3 °C in assay [3]; 0.93 °C in assay [4]; -2.22 °C in assay [5]; 1.43 °C in assay [6]. Further, the ΔTm in assay [7] is 4.6 °C; in assay [8] it was -0.32 °C.
Regarding `COc1cc2/c(=N/c3ccc(Br)cc3F)nc[nH]c2cc1OCC1CCN(C)CC1`, the ΔTm in assay [2] is -0.83 °C; in assay [3] it was 0.52 °C; in assay [4], 1.25 °C; in assay [5], -0.61 °C; in assay [6], 0.07 °C; in assay [8] it was -1.14 °C.
With `O=C1c2ccccc2C(=O)c2oc(-c3cccnc3)nc21`, the shift in melting temperature (ΔTm) in assay [1] was 0.81 °C; in assay [2], -2.99 °C; in assay [3] it was 0.36 °C; in assay [4], -0.59 °C; in assay [5], 0.34 °C; in assay [6], 0.32 °C. Also, the ΔTm is -2.61 °C in assay [7] and -0.87 °C in assay [8].
Regarding `Cc1nc(F)ccc1-c1cc(Cn2ccn(C)c2=N)cc(C(=O)NCc2ccc(Cl)c(Cl)c2)c1`, the ΔTm is 0.39 °C in assay [1]; -2.09 °C in assay [2]; -0.77 °C in assay [3]; 0.13 °C in assay [4]; -0.9 °C in assay [5]; -0.24 °C in assay [6]. In addition, the figures for the ΔTm in assay [7] and in assay [8] were -0.34 °C and -1.96 °C, respectively.
In the case of `CCCSc1nc2c(c(=O)n1-c1ccccc1)SCC2`, the ΔTm is -0.05 °C in assay [1]; 1.58 °C in assay [2]; -0.05 °C in assay [3]; -0.11 °C in assay [4]; -0.82 °C in assay [5]; 1.06 °C in assay [6]. Moreover, the ΔTm was found to be 0.01 °C in assay [7] and 0.72 °C in assay [8].
Consider `CC(C)N(C[C@H]1O[C@@H](n2cnc3c(N)ncnc32)[C@H](O)[C@@H]1O)[C@H]1C[C@@H](CCc2nc3cc(C(C)(C)C)ccc3[nH]2)C1`, for which the ΔTm in assay [1] is 0.52 °C; in assay [2], -1.59 °C; in assay [3], 0.63 °C; in assay [4] it was 0.57 °C; in assay [5], -0.47 °C; in assay [6], -0.02 °C. Moreover, the figures for the ΔTm in assay [7] and in assay [8] were 0.32 °C and -0.97 °C, respectively.
For `CCCCCCCCCCCCC/C=C/[C@@H](O)[C@H](CO)NC(=O)CCl`, the ΔTm was 0.07 °C in assay [1]; -0.55 °C in assay [2]; -0.22 °C in assay [3]; 2.15 °C in assay [4]; -0.08 °C in assay [5]; 1.33 °C in assay [6]. Also, the ΔTm is 0.17 °C in assay [7] and -0.39 °C in assay [8].
Consider `CSc1cccc(Nc2ncc3cc(-c4c(Cl)cccc4Cl)c(=O)n(C)c3n2)c1`, for which the shift in melting temperature (ΔTm) in assay [2] is -0.42 °C; in assay [3] it was 0.94 °C; in assay [4], 0.35 °C; in assay [6], -1 °C; in assay [7] it was -0.33 °C.
Take `FC(F)(F)Oc1ccc(Oc2ccnc(N3CCC(NC(=S)Nc4cccnc4)CC3)c2Cl)c(Cl)c1`: the ΔTm in assay [1] is 0 °C and -0.06 °C; in assay [2] it was -3.17 °C and -5.35 °C; in assay [3] it was -0.35 °C and 0.35 °C; in assay [4], -2.73 °C and 0.27 °C; in assay [7], 0.16 °C and -1.29 °C; in assay [8], 1.66 °C and 0 °C.
For the compound `Cc1ncccc1-c1cnc(NCc2c(F)ccc3c2CCO3)n2cnnc12`, the ΔTm in assay [1] was 0.04 °C; in assay [2], -1.73 °C; in assay [3], 0.42 °C; in assay [4], 0.15 °C; in assay [5] it was -0.06 °C; in assay [6] it was 0.37 °C. In addition, the ΔTm in assay [7] is -0.39 °C; in assay [8], -1.52 °C.
`Cc1c(NC(=O)c2cc(C(N)=O)nc3cc(F)ccc23)c(C(F)(F)F)nn1Cc1ccc(C#N)cc1`: the ΔTm in assay [1] is 0.61 °C; in assay [2] it was -2.09 °C; in assay [3] it was 0.06 °C; in assay [4] it was 0.03 °C; in assay [5] it was 0.78 °C; in assay [6], 0.34 °C. Further, the figures for the ΔTm in assay [7] and in assay [8] were -2.13 °C and 1.34 °C, respectively.
